# Compound activity (PubChem BioAssay)
# VDR inh = Inhibitors of the vitamin D receptor (VDR): qHTS. Vitamin D3 receptor (Homo sapiens), P11473. Potency, µM, inactives show max response, negative = inhibition, hits mostly inhibitors. 400,000 compounds, 0.93% hits. VDR-SRC2-3 peptide fluorescence polarization, 2 h; further: on the % scale 0 is the no-effect control and ±100 the full control effect
# Target sequence (P11473 whole entry, looked up): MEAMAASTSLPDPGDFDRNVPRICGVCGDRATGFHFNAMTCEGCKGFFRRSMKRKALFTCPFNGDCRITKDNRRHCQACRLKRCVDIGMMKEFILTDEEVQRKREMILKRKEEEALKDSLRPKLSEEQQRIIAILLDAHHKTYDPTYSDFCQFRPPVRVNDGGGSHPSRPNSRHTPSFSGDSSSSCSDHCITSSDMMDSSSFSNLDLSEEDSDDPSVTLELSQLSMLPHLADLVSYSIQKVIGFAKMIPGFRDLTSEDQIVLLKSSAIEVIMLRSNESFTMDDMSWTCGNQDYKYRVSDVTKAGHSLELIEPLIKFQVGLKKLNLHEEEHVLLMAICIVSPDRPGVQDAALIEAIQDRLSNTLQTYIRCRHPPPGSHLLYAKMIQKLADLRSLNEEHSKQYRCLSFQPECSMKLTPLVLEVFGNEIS
#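 Two reagent solutions held at 4 deg C in the dark were dispensed, compounds pinned at 23 nl, and the mixture incubated 2 h at room temperature. Read-out: fluorescence polarization of VDR–SRC2-3 peptide binding.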
# Vif-A3G inh = qHTS for Inhibitors of Vif-A3G Interactions: qHTS; DNA dC->dU-editing enzyme APOBEC-3G (Homo sapiens), Q9HC16; HeLa A3G-eYFP + Vif (tagged APOBEC3G with the HIV-1 protein that degrades it), YFP fluorescence, overnight; Potency, µM (highest dose often 46.1 µM), for the others: top-dose activity, negative = active, hits mostly inhibitors; 410,000 compounds, 0.076% hits; AID 602310, 2012; further: on the % scale 0 is the no-effect control and ±100 the full control effect; nearly all actives have a fitted effect of over 60% in size
#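 HeLa cells stably expressing Vif and C-terminally eYFP-tagged A3G, seeded overnight at 37 deg C, then exposed to compound by pintool overnight at 37 deg C. Rise in yellow fluorescence (Ex 488/Em 500-530, Acumen) marks blocked Vif-driven A3G degradation.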
# rTrxR1 inhibitor = qHTS Assay for Inhibitors of Mammalian Selenoprotein Thioredoxin Reductase 1 (TrxR1): qHTS | 390,000 compounds, 1% hits | Thioredoxin reductase 1, cytoplasmic (Rattus norvegicus), O89049 | recombinant rTrxR1, NADPH fluorescence consumption, selenite substrate | AID 588453, 2011 | Potency, µM (highest dose often 114 µM), inactives show top-dose activity change, negative = inhibition, hits mostly inhibitors; further: on the % scale 0 is the no-effect control and ±100 the full control effect; nearly all actives have a fitted effect of over 65% in size
#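 Rat TrxR1 (90 nM in the dispensed reagent) was pre-reduced with 400 uM NADPH for 5 min at room temperature, then incubated with compound for 15 min. After 400 uM selenite was added, NADPH fluorescence (Ex 340/Em 450 nm) was followed for 8 min.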
# Vif-APOBEC3F blk = qHTS for Inhibitors of Vif-A3F Interactions: qHTS; HeLa A3F-eYFP + Vif (tagged APOBEC3F with the HIV-1 protein that degrades it), YFP fluorescence increase; Potency, µM (titrated, usually from 46.1 µM), for the others: top-dose activity, negative = active; 390,000 compounds, 0.2% hits; AID 602313, 2012; further: % of control where 0% means no effect; nearly all actives have a fitted effect of over 65% in size
#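 HeLa cells stably expressing A3F-eYFP plus Vif, plated and incubated overnight at 37 deg C, then exposed to compounds overnight at 37 deg C. Blocked degradation read as raised yellow fluorescence (Ex 488/Em 500-530).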
# TrxR1 substrate = qHTS Assay for Substrates of Mammalian Selenoprotein Thioredoxin Reductase 1 (TrxR1): qHTS. Thioredoxin reductase 1, cytoplasmic (Rattus norvegicus), O89049. purified TrxR1 substrate turnover, NADPH consumption readout. Potency, µM (top dose mostly 114 µM), for inactives: at the top dose activity change, negative = substrate turnover. 390,000 compounds, 0.01% hits; further: on the % scale 0 is the no-effect control and ±100 the full control effect; nearly all actives have a fitted effect of over 50% in size
#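 Rat TrxR1, dispensed at 90 nM, was prereduced with 400 uM NADPH (final) for 5 min at ~22 deg C, then incubated with compound 15 min before 400 uM selenite. A first-read NADPH fluorescence drop versus no-compound background flagged substrates.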
# Numbers without * were called inactive; ? = inconclusive; . = not tested or not shown; ! = a repeat was not active; [ ] = remark or other dose. Hits are enriched below; roughly 1.8% of the tested compounds scored in any of these assays. The call rests on the fitted dose curve; in most records, active means well fitted curve in the direction sought with a large enough effect; inconclusive means small, poorly fitted or top-dose-only effect, or another doubt; inactive means no such curve, though single readings can be large; an effect the other way counts as inactive or inconclusive. Potency means the concentration at half of the fitted maximal effect.
SMILES,VDR inh,Vif-A3G inh,rTrxR1 inhibitor,Vif-APOBEC3F blk,TrxR1 substrate
COc1cc(C=C2C(=O)c3ccccc3C2=O)ccc1O,7%,0%,-23%,1%,-2%
Cc1ccc(NC2=C(NC(=O)c3ccccc3)C(=O)c3ccccc3C2=O)cc1Cl,-15%,-8%,1.6µM*,-10%,?
Cc1cc(C)n(-c2nc(C)c(C)c(=O)n2CC(=O)Nc2cccc([N+](=O)[O-])c2)n1,0%,5%,0%[57.1 µM],?,-7%[57.1 µM]
CCCCC1(Br)C(=O)N(c2ccccc2)N(c2ccccc2)C1=O,71µM*,-1%,28µM*,1%,-3%
CCOc1ccc(CNC(=O)CCS(=O)(=O)c2cc3c(cc2Cl)NC(=O)CO3)cc1OC,10%,1%,1%,0%,-3%
COc1ccccc1CN(Cc1cc2cc3c(cc2[nH]c1=O)OCCO3)Cc1nnnn1Cc1ccco1,?,-15%,5.6µM*,?,44%
CCn1c2ccc(OC)cc2c2nc3ccccc3nc21,4%,-18%,-4%,.,-1%
CCCn1nc(-c2ccccc2)c2nc3ccccc3nc21,3%,-13%,5%,?,-1%
S=c1nc[nH]c2n[nH]nc12,.,-13%,-5%,.,-3%
Cc1ccc(-c2cc(C(F)(F)F)n3nc(C(=O)Nc4ccon4)cc3n2)cc1C,89µM*,0%,24%,7%,10%
CC(C)c1nnc(SCC(=O)NCCC2=CCCCC2)n1N,89µM*,0%,51%,-11%,8%
CC(C)CC(=O)n1sc(NC(=O)c2ccccc2)nc1=O,45µM*,-5%,-11%,-1%,-7%
N#CC1=C(S)N(c2ccccc2)C(c2ccc(-c3ccc(Cl)c(Cl)c3)o2)NC1=O (centres undefined),56µM*,2%,?,1%,-4%
Cc1ccc(CSc2nc(-c3cccs3)ccc2C#N)cc1,-19%,?,17%,-2%,31%
CCOc1ccc(NC(=O)COC(=O)c2ccccc2OCc2ccccc2Br)cc1,.,.,27%,.,8%
CCOC(=O)N1CCN(Cc2c(O)ccc3ccccc23)CC1,?,1%,13µM*,-7%,11%
Cc1sc2ccccc2[n+]1CCC[n+]1c(C)sc2ccccc21,.,-1%,222%,.,-5%
Cc1ccc(NNC(N)=S)cc1Cl,79µM*,-3%,-4%,-10%,4%
CC1=NN(Cc2ccccc2)C(=O)C1C(c1ccc(Cl)cc1)C(C#N)C#N (centres undefined),40µM*,-20%,25µM*,-7%,-9%
O=C(Cc1ccc(OCc2ccccc2)cc1)NO,.,4%,13%,.,5%
COc1ccc(C(=O)c2sc3nc(C)cc(-c4cccs4)c3c2N)cc1,-2%,13µM*,27%,22µM*,0%
COc1ccc(CCNC(=O)c2ccc3c(c2)CCN3S(=O)(=O)c2ccc(C)cc2)cc1OC,5%,2%,31%,1%,0%
CCN(CC)c1ccc(C(=O)NCc2ccc3c(c2)CCN3C(=O)c2ccc(F)cc2)cc1,12%,?,7%[57.1 µM],0%,-2%[57.1 µM]
O=C(CSc1nccn1Cc1ccccc1)Nc1ccc2c(c1)OCO2,-5%,-2%,7%[57.1 µM],-6%,-3%[57.1 µM]
CCCc1nc2sc3c(c2c(=O)[nH]1)CCCC3,79µM*,-3%,5%[57.1 µM],1%,-6%[57.1 µM]
COc1ccc(C(=O)C[n+]2ccccc2C)cc1,32µM*,0%,21%,1%,14%
Cc1nn(C(C)C(=O)NCCCN2CCCCCC2)c(=O)c2c1sc1ccccc12 (centres undefined),-20%,0%,50µM*,-7%,2%
